In the library only some 10% were active in any assay of this set; here they are far more common.
GLS inhibitor – blocks human kidney-isoform glutaminase activity; O94925; GLS enzymatic activity, qHTS titration; Potency, µM (highest dose often 45.5 µM), for the others: at the top dose activity change, negative = inhibition, actives largely listed as inhibitors; actives 0.21% (n = 410,000); AID 624170; also: % is scaled to controls: 0 for no effect and ±100 for the full control effect
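Two-point fluorescence kinetic (t0, 30 min RT) for hKGA; glutamate detected via glutamate oxidase–HRP–Amplex Red. Substrate: 1 mM L-glutamine solution; buffer 45 mM KH2PO4, pH 8.2.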
HP1b binding inh – HP1-beta chromodomain-methylated histone interaction inhibition; Potency, µM (highest dose often 114 µM), inactives show at the top dose activity change, negative = inhibition, most hits filed as inhibitors; AlphaScreen HP1-beta / biotin-H3K9me3 peptide binding; actives 0.56% (n = 390,000); also: nearly all actives have a fitted effect of over 70% in size
Target sequence (P83916 whole entry, looked up): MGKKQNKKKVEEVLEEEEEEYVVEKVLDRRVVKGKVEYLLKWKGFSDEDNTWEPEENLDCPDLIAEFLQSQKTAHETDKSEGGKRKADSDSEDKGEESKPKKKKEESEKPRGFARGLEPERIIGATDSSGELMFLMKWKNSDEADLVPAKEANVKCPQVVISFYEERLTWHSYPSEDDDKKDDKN
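AlphaScreen: HP1-beta (50 nM) preformed 30 min with biotin-H3(1-18)K9me3 peptide (50 nM) in PBS pH 7.4, 0.01% Tween-20. Compound added for 30 min at RT, then streptavidin donor/nickel chelate acceptor beads (10 ug/mL) for 30 min.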
G9a inh – blocks human histone lysine methyltransferase G9a. actives 8.8% (n = 350,000). AID 504332. Potency, µM (doses to about 102 µM), without a hit: top-dose activity, negative = inhibition, actives largely listed as inhibitors. Q96KQ7. G9a H3K9 monomethylation, AlphaScreen, 2 h; also: % is scaled to controls: 0 for no effect and ±100 for the full control effect; nearly all actives have a fitted effect of over 75% in size
Target sequence (Q96KQ7 913-1193 limits assumed): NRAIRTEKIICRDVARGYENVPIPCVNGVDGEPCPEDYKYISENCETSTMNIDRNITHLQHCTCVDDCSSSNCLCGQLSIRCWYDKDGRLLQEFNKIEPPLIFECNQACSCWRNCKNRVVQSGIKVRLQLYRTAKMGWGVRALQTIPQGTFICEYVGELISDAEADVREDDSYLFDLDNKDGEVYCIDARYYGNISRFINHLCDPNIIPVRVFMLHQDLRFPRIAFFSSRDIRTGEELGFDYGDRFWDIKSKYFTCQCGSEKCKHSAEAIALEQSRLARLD
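Enzyme 20 nM + cpd, 15 min RT; add b-H3K9 pep 500 nM / SAM 20 uM; 2 h RT; anti-H3K9me1 Ab 0.5 ug/mL + SA donor / anti-rabbit acceptor beads 20 ug/mL each, 10 min; AlphaScreen read.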
BAZ2B block – inhibitors of human BAZ2B bromodomain; Q9UIF8; AlphaScreen BAZ2B-H3K14Ac peptide displacement; Potency, µM (series often up to 114 µM), without a hit: at the highest dose activity change, negative = inhibition, actives largely listed as inhibitors; actives 4.4% (n = 360,000); also: % is scaled to controls: 0 for no effect and ±100 for the full control effect; nearly all actives have a fitted effect of over 60% in size
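BAZ2B (50 nM) with biotin-H3(5-23)K14Ac peptide (50 nM) in PBS pH 7.4, 0.01% Tween-20, preformed 30 min, then compound 30 min at room temperature; top concentration 110uM. AlphaScreen streptavidin donor/nickel chelate acceptor beads (10 ug/mL final), 20 min dark, signal read.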
JMJD2A Tudor inh – inhibitors of human JMJD2A Tudor domain. AlphaScreen JMJD2A-Tudor / H3K4me3 peptide binding. Potency, µM (series often up to 114 µM), for inactives: at the highest dose activity change, negative = inhibition, most hits filed as inhibitors. actives 4.4% (n = 390,000). AID 504339; also: % is scaled to controls: 0 for no effect and ±100 for the full control effect; nearly all actives have a fitted effect of over 50% in size
An asterisk follows results filed as active; u = inconclusive; x = no result shown; ! = a repeat was not active; [ ] = remark or other dose. Calls follow the shape of the dose curve; as a rule, active = well fitted curve in the direction sought with a large enough effect; inconclusive = small, poorly fitted or top-dose-only effect, or another doubt; inactive = no such curve, though single readings can be large; an effect the other way counts as inactive or inconclusive. Potency is read from the fitted curve at half-maximal effect.

SMILES	GLS inhibitor	HP1b binding inh	G9a inh	BAZ2B block	JMJD2A Tudor inh
O=[N+]([O-])c1ccc(CSc2nnc(SCc3ccc(Cl)cc3)s2)cc1	7.6%	6.6%	35.5µM*	7.5%	-28.4%
c1cc(CNCCCN2CCOCC2)ccn1	-21.8%	36.0%	u	-3.5%	-1.4%
O=C(CSc1nnc(-c2ccncc2)n1Cc1ccco1)Nc1ccccc1Cl	-4.4%	21.6%	u	-34.2%	u
C[C@@H](C(=O)Nc1ccc2ccccc2c1)[C@@H]1C[C@@]1(C)[C@@H](NC(=O)c1cnccn1)c1ccccc1	-1.5%	38.1%	50.1µM*	-5.5%	-11.4%
CN(C)c1ccc(CNC(=O)Cc2ccc(NC(=O)N3CCCCc4ccccc43)cc2)cc1	9.9%	-11.8%	12.6µM*	44.7µM*	50.1µM*
COc1ccc(C(=O)N2CCN(c3nc(C4CC4)nc4sc(C)c(C)c34)CC2)cc1	2.5%	-20.3%	39.8µM*	u	u
COc1ccc2nc(NC(=O)c3cc(=O)c4ccccc4o3)sc2c1	-10.4%	57.6%	-31.9%[59 µM]	0.3%	-34.0%
CCOC(=O)c1ccc(CN(Cc2ccc(F)cc2)S(=O)(=O)c2ccc(F)cc2)cc1	0.9%	18.0%	43.1%[59 µM]	12.8%	19.9%
Cc1[nH]ccc(=O)c1Cc1c(Cl)cccc1Cl	-8.6%	19.9%	2.0%	-2.0%	-0.7%
CN(CC(=O)Nc1n[nH]c(=S)s1)S(=O)(=O)c1cccc2cccnc12	u	u	1.58µM*	u	3.55µM*
O/N=C\c1cccn1-c1ccc(Br)cc1	19.6%	-33.4%	u	u	79.4µM*
COc1ccc(C)cc1NC(=O)c1cc2c(=O)n(Cc3cccnc3)ccc2nc1C	-7.5%	48.0%	-1.7%[59 µM]	-16.5%	-15.3%
COCCn1c(NC(=S)NC(=O)C2CC2)cc(=O)[nH]c1=O	-32.2%	11.5%	u	u	1µM*
Cc1sc2nc(C3CC3)nc(N3CCN(C(=O)c4ccc(Cl)cc4)CC3)c2c1C	-6.2%	16.4%	44.7µM*	u	44.7µM*
CCOC(=O)c1c(C2COc3ccccc3O2)csc1N (centres undefined)	7.8%	-16.4%	50.1µM*	u	u
C=C1CC(COc2ccc3c(C)c(Cl)c(=O)oc3c2)(c2ccccc2)OC1=O (centres undefined)	2.4%	19.6%	x	x	-4.9%
Cc1cccc(N=CC=C2OC(C)(C)C(C)(C)O2)c1	2.0%	30.6%	u	-14.2%	-13.9%
COC(=O)c1ccccc1NC(=O)c1noc2c1CCC2	u	u	44.7µM*	50.1µM*	50.1µM*
COc1ccc(Cl)c2sc(N(CCN(C)C)C(=O)CCS(=O)(=O)c3ccc(C)cc3)nc12	1.0%	1.6%	10µM*	-9.3%	-24.9%
CCCOc1ccc(C2C(C(=O)c3ccco3)=C(O)C(=O)N2CCN2CCOCC2)cc1OC (centres undefined)	x	x	u	-10.6%	x
CC(C)=CCc1c(-c2ccc(O)cc2O)oc2c3c(cc(O)c2c1=O)OC(C)(C)C=C3	3.7%	-7.6%	x	x	u
CC(=O)c1c(C)[nH]c(C(=O)OCC(=O)Nc2cccc(S(=O)(=O)N(C)C)c2)c1C	0.5%	48.9%	1.8%[59 µM]	50.1µM*	-23.4%
NC(=O)[C@@H]1CC2(CC(c3cccc(NC(=O)[C@H]4CCC(=O)N4)c3)=NO2)CN1C(=O)COc1ccc(Cl)cc1 (some centres undefined)	1.8%	4.5%	u	79.4µM*	u
O=C(Nc1ccncc1)Nc1cccc(C(F)(F)F)c1	2.3%	36.5%	-9.7%	0.8%	-11.2%
COC(=O)[C@@]1(Cc2ccc(F)cc2)[C@H]2c3cc(C(=O)N4CCCC4)n(CCc4ccc(O)c(O)c4)c3C[C@H]2CN1C(=O)c1ccccc1	x	x	7.08µM*	39.8µM*	x
SMILES	GLS inhibitor	HP1b binding inh	G9a inh	BAZ2B block	JMJD2A Tudor inh
N#Cc1ccc(CN2CC[C@@]3(CCCN(S(=O)(=O)c4ccccc4)C3)C2)cc1	x	x	3.6%[12.7 µM]	x	x
S=C(NCc1ccco1)N1CCN(c2cccc(Cl)c2)CC1	10.4%	-23.3%	u	-29.9%	-24.0%
CC(=O)Nc1nnc(C2=COCCO2)o1	-9.7%	37.7%	-16.0%	79.4µM*	22.4µM*
NNC(=O)Cc1cccc2ccc(Cl)cc12	-0.4%	x	x	x	x
OC(c1ccccc1)(c1nc(-c2ccc3c(c2)OCO3)cs1)C(F)(F)F (centres undefined)	5.3%	x	x	x	x
O=S(=O)(NCC(c1cccs1)S(=O)(=O)c1ccccc1)c1ccccc1 (centres undefined)	-8.0%	27.1%	5.7%[59 µM]	-1.8%	-11.0%
O=S(=O)(c1ccc(F)cc1)N1CCC(n2c(C(F)(F)F)nc3cccnc32)CC1	-6.1%	14.3%	4.4%[59 µM]	-2.4%	-20.1%
Cc1cccc(-c2sc(Nc3ccccc3)n[n+]2-c2ccccc2)c1	0.1%	15.2%	-20.4%[2.33 µM]	50.1µM*	79.4µM*
Cc1cc(C(=O)NNc2ccc(F)cc2)no1	-6.7%	37.2%	28.2µM*	3.2%	-3.5%
CC(C)[C@H](NC(=O)OC(C)(C)C)C(=O)N/N=C/c1cccc2nccnc12	12.4%	17.6%	4.47µM*	-38.5%	-8.4%
O=C(CSc1nnc(-c2ccncc2)n1Cc1ccco1)Nc1nc(-c2ccccc2)cs1	4.1%	35.3%	28.2µM*	0.2%	-16.1%
CC(=O)c1cc(NC(=O)c2ccc([N+](=O)[O-])cc2)c(=O)oc1C	0.6%	30.1%	22.4µM*	-22.9%	9.3%
CC(/C=N/N1CCN(c2ccccc2)CC1)=C\c1ccco1	32.1%	-17.3%	-20.6%	-33.8%[57.1 µM]	-30.8%
Cc1ccc(C(=O)Nc2nnc(S(=O)(=O)N(C)Cc3ccc(Cl)cc3)s2)cc1	3.4%	70.1%	10.0%[59 µM]	9.6%	13.1%
CCOC(=O)C(=NC(C)CC)NNc1cccc(C(F)(F)F)c1 (centres undefined)	-6.4%	8.7%	u	u	-31.1%
CC(C)OC(=O)c1cc(NC(=O)C2C3C=CC(O3)C2C(=O)O)cc(C(=O)OC(C)C)c1 (centres undefined)	7.0%	73.3%	50.1µM*	u	u
COc1cccc(C(=O)NCCS(=O)(=O)NCc2cccnc2)c1	0.3%	9.9%	50.1µM*	11.2%	-8.2%
O=C(NC(c1ccccc1)c1cc(Cl)c2cccnc2c1O)c1cccnc1 (centres undefined)	x	x	-24.0%[59 µM]	0.7%	x
COc1ccccc1Nc1ccc(NC(=O)c2cccc([N+](=O)[O-])c2C)cc1	7.5%	u	8.6%[2.33 µM]	10µM*	12.6µM*
CCCCC(=O)NC(c1ccc(N(CC)CC)cc1)c1ccc2cccnc2c1O (centres undefined)	57.6%	19.8%	-10.1%	44.7µM*	u
O=S(=O)(c1ccccc1)C(/C=N\O)/C=C/c1ccccc1 (centres undefined)	-28.4%	-1.4%	7.94µM*	-15.2%	u
